This is an account of results in PubChem BioAssay AID489036 (National Center for Advancing Translational Sciences (NCATS), 2010).

Records with an inconclusive call do not appear. Values without a mark were called inactive. Calls of active or inactive are those of the source. Calls follow the shape of the dose curve; as a rule, active = well fitted inhibition curve with a large enough effect; inconclusive = small, poorly fitted or top-dose-only effect, or effect the other way; inactive = flat fitted curve, though single readings scatter.

A short description of the experiment: VP16 selectivity assay for inhibitors of ROR gamma transcriptional activity. Conditions: Drosophila Schneider Gal4-VP16 UAS-luciferase reporter, 20 h; series mostly up to 92.2 µM; activity change, negative = inhibition: at the top concentration. In a few lines: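 Luciferase luminescence read after 20 hr induction with 700 uM (final) copper sulfate at ambient temperature, following 1 hr compound pretreatment. Counter-screen uses Schneider cells carrying metallothionein-driven Gal4 DBD–VP16 and a UAS-Photinus luciferase reporter.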
Background: Reporter assays use an easily measured gene product as a stand-in for the process of interest.
In the case of `COc1cc(OC)c(C(CC(=O)N2CC(C)CC(C)C2)c2ccc3c(c2)OCO3)c(OCC(N)=O)c1` (configuration not stated), the “activity change, negative = inhibition” value was -8.5%.
The same measure, in the same setting: with `CC1CCCN(C(=O)CC(c2ccccc2)c2ccc(O)cc2)C1` (configuration not stated) the figure was -20.2%.
The same measure, in the same setting: with `COc1cc(O)c(C(CC(=O)N2CCCC(COc3ccc(F)cc3)C2)c2ccc3c(c2)OCO3)c(OC)c1` (configuration not stated) the figure was -6.39%.
`CCN(CC)c1ccc(/C=N/n2c(-c3ccccc3Br)n[nH]c2=S)cc1`: the Potency was 2.04 µM (active).
Same read-out and setting: with `CC(C)(C(=O)Nc1nccs1)C(c1ccccc1)c1ccc(O)cc1` (configuration not stated) the figure was 36.3 µM (active).
Take `COc1cc(O)c(C(CC(=O)N2CCCC(C(=O)c3ccccc3)C2)c2ccc3c(c2)OCO3)c(OC)c1` (configuration not stated): the “activity change, negative = inhibition” value is 4.06%.
The same measure, in the same setting: the same measure for `COc1ccc(CNC(=O)[C@H](Cc2ccccc2)NC(=O)C2CCN(C(=O)[C@@H]3CCCN3C(=O)OC(C)(C)C)CC2)cc1`: -1.94%.
Turning to `COc1ccc(C(CC(=O)N2CCCC(C)C2)c2c(O)cc(OC)cc2OC)c(OC)c1` (configuration not stated), the “activity change, negative = inhibition” value is 3.14%.
On the same count and under the same terms, the same measure for `COc1cc(O)c(C(CC(=O)N2C[C@H](C)C[C@H](C)C2)c2ccc3c(c2)OCO3)c(OC)c1` (some centres not stated): -26.4%; for `COc1cc(O)c(C(CC(=O)N2CCCC(C)C2)c2ccccc2)c(OC)c1` (configuration not stated): 1.81%.
Turning to `CCOc1ccc(-c2cc(CCCC(=O)NCc3cccnc3)no2)cc1`, the Potency was 2.88 µM (active).
For `CC(C)(C)c1ccc(-c2noc(CCC(=O)Nc3cccnc3)n2)cc1`, the Potency is 2.04 µM (active).
On to `COc1cc(OC)c(C(CC(=O)N2CC(C)CC(C)C2)c2ccc3c(c2)OCO3)c(OC)c1` (configuration not stated), for which the Potency is 22.9 µM (active).
`COC(=O)Cn1c(CN2CCc3ccccc3C2)nc2c1c(=O)n(C)c(=O)n2C`: the Potency was 9.11 µM (active).
For the compound `COc1cc(O)c([C@H](CC(=O)N2CC(C)CC(C)C2)c2ccc3c(c2)OCO3)c(OC)c1` (some centres not stated), the “activity change, negative = inhibition” value is -28.7%.
On the same count and under the same terms, the same measure for `COc1cc(O)c(C(CC(=O)N2CCCC2)c2ccc3c(c2)OCO3)c(OC)c1` (configuration not stated): -4.65%; for `COc1cc(O)c(C(CC(=O)N(Cc2ccccc2)Cc2ccccc2)c2ccc3c(c2)OCO3)c(OC)c1` (configuration not stated): -7.83%.
